This is an account of results in PubChem BioAssay AID2455 (National Center for Advancing Translational Sciences (NCATS), 2010).

Some of the results follow. Records with an inconclusive call do not appear. Active and inactive are the calls of the source. The call rests on the fitted dose curve.

Sequence of Vitamin D3 receptor (Homo sapiens) (P11473 whole entry, looked up, the tested form may be a part): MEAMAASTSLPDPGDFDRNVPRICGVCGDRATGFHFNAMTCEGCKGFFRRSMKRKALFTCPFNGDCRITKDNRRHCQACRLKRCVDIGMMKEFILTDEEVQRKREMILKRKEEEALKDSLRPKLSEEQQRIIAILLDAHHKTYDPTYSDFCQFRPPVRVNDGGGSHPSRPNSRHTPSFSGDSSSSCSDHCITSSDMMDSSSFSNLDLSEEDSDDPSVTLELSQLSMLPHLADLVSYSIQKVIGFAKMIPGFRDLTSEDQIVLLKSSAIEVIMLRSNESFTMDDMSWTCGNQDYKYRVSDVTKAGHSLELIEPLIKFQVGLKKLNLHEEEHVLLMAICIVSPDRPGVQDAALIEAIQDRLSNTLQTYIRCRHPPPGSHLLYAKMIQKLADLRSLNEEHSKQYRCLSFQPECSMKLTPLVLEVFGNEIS

The target of this assay is Vitamin D3 receptor (Homo sapiens) (UniProt P11473). The assay is described as follows: Vitamin D Receptor Selectivity Assay for Inhibitors of the Interaction of Thyroid Hormone Receptor and Steroid Receptor Coregulator 2. To be noted: VDR LBD/SRC2-3 peptide, fluorescence polarization, 3 h. The text has this:
NIH Molecular Libraries Probe Production Network [MLPCN] NIH Chemical Genomics Center [NCGC] MLPCN Grant: DK058080 Assay Provider: R. Kip Guy, St. Jude Children's Research Hospital NCGC Assay Overview: Thyroid receptor (TR) regulates many homeostatic processes including basal metabolism, cardiovascular function, body weight, and lipid trafficking. TR modulators are potential therapeutics for obesity and hyperlipidemias but current thyroid analogs have undesirable side effects, particularly cardiac stimulation. This secondary assay characterized compounds identified in the qHTS for Inhibitors of the Interaction of Thyroid Hormone Receptor and Steroid Receptor Coregulator 2 (PubChem AID 1485) for selectivity against the vitamin D receptor (VDR). […] Small molecule inhibitors that block the interaction of VDR and SRC2-3 are detected by a decrease in fluorescence polarization. […] Quantification of the vitamin D receptor-coregulator interaction. […]
NCGC Assay Protocol Summary: Twenty uL/well 1 uM VDR and 5 nM Alexa Fluor 647 SRC2-3 peptide in buffer (25 mM PIPES, pH 6.75, 50 mM NaCl, 0.01% NP-40, 6 uM LG190178, and 4% DMSO) was dispensed into black solid 384-well plates (Costar 3710) using a Biomek FX (Beckman Coulter) liquid handling system. […] The plates were read by an Envision (Perkin Elmer) to detect fluorescence polarization of Alexa Fluor 647 (620 nm excitation and 688 nm emission).
In the case of `O=C(COC(=O)c1cccc([N+](=O)[O-])c1)NC1C2CC3CC(C2)CC1C3` (stereo unspecified), the compound was classed as inactive.
